SARS PLP yeast: blocks SARS-CoV papain-like protease in a yeast assay. S. cerevisiae expressing SARS-CoV PLpro, growth rescue. Potency, µM (series often up to 32.9 µM), for the others: at the highest dose activity, positive = growth rescue, usual class: activators. 330,000 compounds, 0.19% hits. AID 485353; calls by dose curve; note: potency is the fitted concentration of half-maximal effect; 0% is about no effect; nearly all actives have a fitted effect of over 55% in size
Cycloheximide cs: affects cycloheximide protein synthesis inhibition readout, counter-screen. 300,000 compounds, 12% hits. max response, %. cell reporter, cycloheximide protein synthesis inhibition counterscreen; in the data active = max response mostly above about 13%, no sharp cut-off; inactive = mostly below about 14%; note: read at 38.3 µM for the half of the compounds with a filed dose; 0% is about no effect
AmpC detergent: blocks E. coli AmpC beta-lactamase in detergent assay. P00811. AmpC hydrolysis of nitrocefin, absorbance 480 nm, 0.01% Triton. Potency, µM (doses to about 114 µM), without a hit: at the top dose activity change, negative = inhibition, hits mostly inhibitors. 370,000 compounds, 0.041% hits. AID 485294;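 note: potency is the fitted concentration of half-maximal effect; 0% = no-compound wells and -100% = no-enzyme wells; nearly all actives have a fitted effect of over 25% in size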
Target sequence (P00811 whole entry, looked up): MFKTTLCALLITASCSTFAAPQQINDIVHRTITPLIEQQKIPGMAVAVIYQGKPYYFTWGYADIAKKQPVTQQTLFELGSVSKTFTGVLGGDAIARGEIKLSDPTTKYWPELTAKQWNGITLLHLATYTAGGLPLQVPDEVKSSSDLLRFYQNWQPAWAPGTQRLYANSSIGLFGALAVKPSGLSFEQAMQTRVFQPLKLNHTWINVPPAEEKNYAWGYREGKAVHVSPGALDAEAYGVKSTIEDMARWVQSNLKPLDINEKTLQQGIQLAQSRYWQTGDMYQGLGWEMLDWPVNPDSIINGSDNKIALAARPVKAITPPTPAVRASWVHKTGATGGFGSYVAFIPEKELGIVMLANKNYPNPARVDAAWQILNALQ
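AmpC (5.3 nM in the dispensed reagent) in 20 mM phosphate pH 7.0 with 0.01% (detergent screen) or 0.0001% Triton X-100 was preincubated with compounds for 15 min at room temperature. Nitrocefin was then added from an 800 uM solution, and hydrolysis was followed at 480 nm.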
AMA1-RON2 inh: AMA1-RON2 (P. falciparum) interaction inhibition; 360,000 compounds, 0.2% hits; AlphaScreen AMA1-biotinylated RON2 peptide binding; Potency, µM (series often up to 58.2 µM), without a hit: at the highest dose activity change, negative = inhibition, most hits filed as inhibitors;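 note: potency is the fitted concentration of half-maximal effect; 0% = vehicle wells and -100% = peptide control; nearly all actives have a fitted effect of over 45% in size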
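AMA1 (3D7) with his tag at 25 nM final met compounds first, then biotinylated RON2 peptide at 25 nM; detection used donor plus acceptor beads, 10 µg/mL apiece, read by AlphaScreen after 30 min at room temperature.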
Shiga toxin inh: blocks Shiga toxin action in Vero cells | AID 2315 | 290,000 compounds, 9.2% hits | inhibition, % at 38.7 µM | Vero cells, Shiga toxin protein synthesis inhibition reporter; in the data active = inhibition mostly above about 28%, no sharp cut-off; inactive = mostly below about 43%; note: 0% is about no effect
AmpC no deterg: AmpC beta-lactamase inhibition without detergent. 330,000 compounds, 0.52% hits. Potency, µM (series often up to 57.1 µM), without a hit: at the top dose activity change, negative = inhibition, actives largely listed as inhibitors. AmpC nitrocefin hydrolysis, absorbance 480 nm, 0.0001% Triton. P00811;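 note: potency is the fitted concentration of half-maximal effect; plate controls were no compound for no effect and no enzyme for full effect; nearly all actives have a fitted effect of over 20% in size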
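20 mM phosphate pH 7.0 + 0.01% (detergent screen) or 0.0001% Triton X-100; 5.3 nM AmpC reagent; cpd preinc 15 min RT; nitrocefin (800 uM stock) to start; A480 q20 s × 4 min; Activity was normalised to no-enzyme and no-compound control wells.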
Active calls of the source: *; ? = inconclusive; · = no result given; + = active, no number; [ ] = remark or other dose. The entries come from a sample that favours hits as a whole. Unless noted, calls come from the whole dose curve; as a rule, active = well fitted curve in the direction sought with a large enough effect; inconclusive = small, poorly fitted or top-dose-only effect, or another doubt; inactive = no such curve, though single readings can be large; an effect the other way counts as inactive or inconclusive.

SMILES	SARS PLP yeast	Cycloheximide cs	AmpC detergent	AMA1-RON2 inh	Shiga toxin inh	AmpC no deterg
CC(NC(=O)Nc1ccc(Cl)cc1)C(c1cccs1)N1CCOCC1 (centres undefined)	0.7%	-1.8	?	-5.7%	-0.5	2.51µM*
CCCCNC(=O)COC(=O)c1ccc(F)cc1Cl	-3.8%	12.7*	-6.8%	-13.8%	75.8*	5.9%
COc1ccc(-c2nnc(SCC(=O)c3cc(C)n(Cc4cccs4)c3C)o2)cc1	-2.5%	-1.1	-7.2%	0.0%	23.4	-17.4%
O=C(Nc1nc2ccccc2[nH]1)c1ccc(F)c(S(=O)(=O)N2CCOCC2)c1	7.6%	49.8*	-12.0%	13.2%[2.32 µM]	44.1*	-29.1%
CC(C)c1ccc(OCc2cccc(C(=O)N/N=C/c3cccnc3)c2)cc1	-4.6%	133.1*	1.7%	5.1%	164.0*	106.7%
C(=Nc1ccc(N2CCOCC2)cc1)c1c[nH]c2ccccc12	-1.1%	41.9*	2.9%	-18.5%	89.0*	30.8%
COc1ccc(OC)c(/C=C/C(=O)OCC(=O)Nc2cccc(C(C)=O)c2)c1	15.1%	-2.0	-10.9%	-7.5%	19.3	3.4%
CCN=c1scc(-c2ccc(F)cc2)n1/N=C/c1ccccn1	-4.3%	47.9*	-0.7%	-14.2%	82.1*	87.5%
O=C(c1ccc(Cl)cc1)c1ccccc1C(=O)N1CCOCC1	-0.8%	-3.1	?	-3.9%	-11.4	-12.2%
CCOC(=O)N1CCN(C(=O)CNC(=O)c2nn(-c3ccc(OC)cc3)c(=O)c3ccccc23)CC1	0.7%	17.8*	-11.8%	-10.8%	20.8	67.1%
CC1CC(=O)N(c2ccc(N(C)Cc3ccccc3)c([N+](=O)[O-])c2)C1=O (centres undefined)	-0.3%	18.0*	2.3%	-3.6%	54.1*	75.3%
NC(=O)c1csc(-c2ccc(CO)o2)n1	·	·	·	8.7%	·	·
O=C(c1cc2ccccc2o1)c1cccs1	-9.6%	49.5*	-9.5%	-0.2%	81.7*	-20.5%
CC1CC(C)CN(C(=O)CSc2nnc(-c3ccc(F)cc3)o2)C1 (centres undefined)	17.3%	-8.5	-12.4%	0.0%	-5.2	15.4%
COc1ccc(N=Cc2c(O)c3ccccc3n2C(C)=O)cc1	-1.7%	14.4*	2.9%	-0.4%	52.4	0.9%
CNS(=O)(=O)c1ccc(NC(=O)c2cncc(Br)c2)cc1	-0.4%	-3.6	?	5.3%	-5.4	-20.9%
Cc1ccnc(NC(=O)c2oc3ccccc3c2C)c1	-3.1%	·	-0.3%	10.9%	·	-6.3%
CCOC(=O)C1CCN(C(=O)CNC(=O)c2nn(-c3ccc(OC)c(OC)c3)c(=O)c3ccccc23)CC1	-0.2%	20.6*	0.0%	-8.8%	37.8	106.4%
CC(=O)Nc1ccc(SCCN2CC[C@@H](C(C)(C)C)CCC2=O)cc1	-2.1%	·	6.1%	-3.1%	·	82.2%
NNc1ncnc2c1cnn2-c1ccccc1	5.2%	38.4*	2.6%	100.4%	42.4	-12.8%
Fc1ccc(CN2CCN(c3ncccn3)CC2)cc1	0.6%	-1.9	-0.6%	-4.3%	-12.8	-5.2%
CC(C)Nc1ccc(Nc2ccccc2)cc1	0.3%	·	?	?	·	-33.3%
CC(C)(C)c1ccc(OCc2nc(-c3ccccn3)no2)c(Br)c1	·	84.5*	0.8%	0.5%	95.9*	·
Cn1ccsc1=NC(=O)c1ccc(=O)[nH]c1	-0.6%	1.8	-0.9%	-8.5%	19.6	-8.9%
O=C(Nc1cccc(-c2csc(Nc3cccc(C(F)(F)F)c3)n2)c1)c1ccccc1	-9.9%	-1.3	-0.8%	-6.5%	8.4	2µM*
SMILES	SARS PLP yeast	Cycloheximide cs	AmpC detergent	AMA1-RON2 inh	Shiga toxin inh	AmpC no deterg
CCc1nnc(NC(=O)CSc2nnc3ncccn23)s1	4.3%	-1.6	4.1%	16.3%	-0.5	0.316µM*
COc1ccc(NC(=O)Nc2cccc(F)c2)c(OC)c1	-0.7%	16.6*	-10.7%	?	45.6	-29.3%
Cc1nc(-c2ccncc2)nc(NCCNc2ncccc2C(F)(F)F)c1Cl	-9.9%	-1.7	4.2%	-7.8%	3.5	36.7%
Cc1cccc(-n2ncc3c(N(C)Cc4ccccc4)ncnc32)c1	-6.1%	57.1*	-4.3%	37.1%	96.9*	-0.7%
COc1cccc(C2C(C(=O)Nc3ccc(Cl)cc3)=C(C)Nc3nc4ccccc4n32)c1OC (centres undefined)	·	·	15.8%	·	·	·
O=C(OC[C@H]1O[C@@H](OC(=O)c2cc(O)c(O)c(OC(=O)c3cc(O)c(O)c(O)c3)c2)[C@H](OC(=O)c2cc(O)c(O)c(OC(=O)c3cc(O)c(O)c(O)c3)c2)[C@@H](OC(=O)c2cc(O)c(O)c(OC(=O)c3cc(O)c(O)c(O)c3)c2)[C@@H]1OC(=O)c1cc(O)c(O)c(OC(=O)c2cc(O)c(O)c(O)c2)c1)c1cc(O)c(O)c(OC(=O)c2cc(O)c(O)c(O)c2)c1	4.5%	·	?	·	·	?
Cc1ccc(/C=N/Nc2cc(C)nc(NCc3ccccc3)n2)cc1	-5.0%	18.8*	8.5%	-8.2%	29.4	-32.2%
Cc1cc(C)c2c(N)c(C(=O)N3CCCCCC3)sc2n1	-12.2%	5.4	-5.8%	-0.2%	0.3	-20.2%
COc1ccc(C(=O)NCc2cn3ccc(C)cc3n2)cc1	·	·	26.0%	·	·	·
CC(C)c1ccc(Nc2nc(Cl)nc(NCCO)n2)cc1	-0.3%	12.4*	?	5.4%	20.9	-1.4%
COc1cc(N2CCOCC2)ccc1/C=C1\C(=O)NC(=O)N(C2CCCCC2)C1=O	3.0%	-1.8	0.8%	3.1%	2.3	-13.1%
COc1cccc(N2CC(NC(=O)c3cccc4ccccc34)CC2=O)c1 (centres undefined)	-6.8%	·	?	8.1%	·	?
CCCOC(=O)C1=C(C)N(C)C(=O)NC1c1cc2c(cc1Br)OCO2 (centres undefined)	-1.6%	-1.0	-14.0%	-6.2%	-8.2	34.0%
COCCOC(=O)c1c(C)oc2ccc(OS(C)(=O)=O)cc12	0.9%	21.0*	5.7%	3.1%	17.9	16.0%
CC1CCN(C(=O)CSc2nnc(-c3ccccc3)o2)CC1	·	·	11.9%	·	·	·
CC1(C(=O)NS(=O)(=O)c2cccs2)CCN1C(=O)CCc1ccc(Cl)cc1Cl (centres undefined)	·	·	·	7.7%	·	·
CCOC(=O)c1cnn(-c2ccccc2)c1N	2.2%	30.9*	3.7%	3.9%	33.7	-3.3%
Cc1c(C(=O)NCc2ccccn2)oc2ccccc12	-0.7%	31.7*	?	36.3%	39.2*	-12.3%
COc1cc(/C=C(\C#N)C(=O)Nc2ccccc2)ccc1OCCN1CCOCC1	0.9%	26.5*	?	4.8%	44.9*	101.9%
CC1CCCN(C(=S)Nc2ccc(Nc3ccccc3)cc2)C1 (centres undefined)	-1.8%	23.2*	8.7%	-11.2%	98.7*	-43.4%
CCOC(=O)c1cnn(-c2nc(C)cc(C)n2)c1N	-5.6%	2.6	-4.3%	0.0%	19.7	-18.4%
O=C(Nc1ccc(N2CCOCC2)cc1)Nc1cnsn1	-1.4%	44.3*	1.0%	10.1%	34.1*	-17.9%
Cc1cc(-c2ccc(/C=N/n3cnnc3)o2)ccc1Cl	-49.5%	3.4	-2.9%	-10.5%	14.1	1.5%

Assay outcomes (PubChem)
